This note sets out measurements from PubChem BioAssay.

A short description of test [1]: hESC survival regulators, cell-based (AID 493140; call rule not given here;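 further: cells exposed to compounds for four days before counting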). To be noted: human embryonic stem cell survival screen; stronger effect = higher value.
Test [2] is described as follows: liver-stage malaria parasite growth inhibition, primary screen, cell-based, HepG2, luciferase luminescence, HepG2 viability (AID 624349; in the data active means parasite load remaining mostly below about 12%, no sharp cut-off; inactive means mostly above about 10%;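 further: 100% = mean of DMSO negative control wells on the same plate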). Conditions: P. berghei liver stage in HepG2, luciferase luminescence, concentration not given here; parasite load remaining: stronger effect = lower value; viability: measured here: HepG2 viability without parasites.
A short description of test [3]: stimulators of nuclear beta-catenin in C2C12, primary screen, imaging, WNT3A-conditioned medium, mouse C2C12, NPC library (AID 1117326; in the data active means nuclear beta-catenin stimulation mostly above about 4.2%, no sharp cut-off; inactive means mostly below about 10%). Conditions: stronger effect = higher value.
The nature of test [4]: stimulators of insulin release from INS-1E, primary screen, cell-based, 5 mM glucose, NPC library (AID 1117329;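 active means compound raises insulin release from rat beta cells at 5 mM glucose, no numeric limit stated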). Conditions: rat INS-1E insulin secretion, at 10 µM, stronger effect = higher value.
Test [5] in a line: growth inhibition of GSK3B-pretreated HCT116 cells – cell-based, CellTiter-Glo, 0.2 to 20 µM (AID 1117336;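 active means compounds lowering colon cancer cell viability after pretreatment blocking the GSK3B kinase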). To be noted: HCT116 viability after GSK3B inhibitor, at 20 µM, stronger effect = higher value. For orientation: Cellular ATP, detected with luciferase, serves as a proxy for viable cell number.
Test [6] can be described thus: inhibition of endothelial tube formation, primary screen, imaging, VEGF stimulated, CD31 staining, tube area, NPC library (AID 1117340). Conditions: VEGF-stimulated ADSC/ECFC co-culture, at 10 µM, stronger effect = higher value.
Test [7] can be described thus: glucagon-like peptide 1 release enhancers, primary assay, NCI-H716 cell line, NPC library (AID 1117341;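 active means compound raises GLP1 secretion from the human gut endocrine cells, with no numeric limit stated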). To be noted: NCI-H716 cells, at 10 µM, stronger effect = higher value.
Test [8] in a line: HCT116 colon cancer cell growth inhibition, primary screen, CellTiter-Glo luminescence, NPC library (AID 1117342;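 active means compounds that lower survival of HCT116 colon cancer cells in the luminescence readout, no numeric limit stated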). Conditions: at 20 µM (top of the series).
A short description of test [9]: CellTiter-Glo luminescent readout of SW480 viability loss, NPC library primary (AID 1117343;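 active means compounds that lower viability of the colon cancer cells in the luminescence readout, with no numeric limit stated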). To be noted: CellTiter-Glo luminescence; at 20 µM (top of the series) unless noted.
The nature of test [10]: decreased DLD-1 cellular survival, CellTiter-Glo luminescent readout, NPC compound collection, primary HTS (AID 1117346;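 active means compounds that lower survival of DLD-1 colon cancer cells in the luminescence readout, no cutoff given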). To be noted: DLD-1 viability, CellTiter-Glo luminescence; at 20 µM (top of the series).
A short description of test [11]: differential killing of epithelial or mesenchymal cells, primary screen, imaging, PC-3E GFP, TEM4-18 mCherry, co-culture (AID 1345086;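 active means compounds killing one labelled cell type while sparing the other, by normalised counts and ratio limits, not self-fluorescent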;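 on all read-outs here: cells exposed to compound for 72 h before imaging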;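 on red/green cell ratio (normalised): normalised mesenchymal count divided by normalised epithelial count so high means epithelial killing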). To be noted: imaging cell counts, at 1 µM; for red/green cell ratio (normalised): actives lie on both sides, counts scaled to control wells, 1 = unselective.
A short description of test [12]: sensitizers of A549 cells to miR-34 induction, primary screen, imaging, A549 dox-inducible miR-34, nuclei and caspase counts (AID 1347080;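 active means compounds whose cell count with miR-34 switched on is under 0.7 times the count with it off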). Conditions: A549 miR-34 inducible, Hoechst nuclei count, 48 h.
A short description of test [13]: survival rescue of mitochondrial mutant cells in low glucose, primary screen, MELAS cybrids, Rieske KO mouse fibroblasts, CellTiter-Glo (AID 1508586;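 active means mean z-score across replicates of 1.96 or higher in either the MELAS or the Rieske mutant cell line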;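 further: z relative to plate mean and SD of compound and empty wells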).
Test [14] deals with NAD(+) hydrolase SARM1 (Homo sapiens) (UniProt Q6SZW1). In words: SARM1 TIR NADase inhibitors, cell lysate, NAD-Glo luminescence (AID 1508614;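 active means compound whose remaining NAD level is above about 45 nM, limit read from the data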). To be noted: SAM-TIR HEK293T lysate NADase, at 1 µM, stronger effect = higher value.
Chain of NAD(+) hydrolase SARM1 (Homo sapiens) (Q6SZW1 whole entry, looked up): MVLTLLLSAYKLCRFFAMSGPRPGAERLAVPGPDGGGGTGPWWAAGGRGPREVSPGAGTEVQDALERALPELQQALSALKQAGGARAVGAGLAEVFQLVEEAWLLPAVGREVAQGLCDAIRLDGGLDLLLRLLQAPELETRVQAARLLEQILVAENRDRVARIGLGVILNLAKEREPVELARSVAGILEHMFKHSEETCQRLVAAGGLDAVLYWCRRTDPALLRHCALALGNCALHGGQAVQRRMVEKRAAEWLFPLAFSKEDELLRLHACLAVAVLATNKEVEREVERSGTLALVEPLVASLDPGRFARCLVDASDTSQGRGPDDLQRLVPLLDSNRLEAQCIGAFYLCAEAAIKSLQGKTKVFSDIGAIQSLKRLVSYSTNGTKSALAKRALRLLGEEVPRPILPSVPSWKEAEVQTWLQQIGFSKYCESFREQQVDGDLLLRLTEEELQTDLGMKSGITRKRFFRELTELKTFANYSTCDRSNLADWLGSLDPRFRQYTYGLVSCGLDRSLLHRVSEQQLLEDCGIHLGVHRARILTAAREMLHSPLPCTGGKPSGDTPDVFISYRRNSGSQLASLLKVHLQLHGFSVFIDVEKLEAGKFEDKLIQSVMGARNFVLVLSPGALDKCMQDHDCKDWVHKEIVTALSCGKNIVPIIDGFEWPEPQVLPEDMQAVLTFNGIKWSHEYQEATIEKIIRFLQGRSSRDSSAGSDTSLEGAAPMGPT
Where [15] appears, read: measured here: epithelial PC-3E GFP cell survival.
[16] abbreviates: measured here: mesenchymal TEM4-18 mCherry cell survival.
Setting [17] is: stronger effect = lower value, cell number ratio, induced over uninduced.
The mark [18] stands for this setting: measured here: relative caspase fold change +Dox/-Dox.
The mark [19] stands for this setting: measured here: total cells with miR-34 induction, stronger effect = lower value.
The mark [20] stands for this setting: measured here: total cells without miR-34 induction.
[21] abbreviates: MELAS cybrid survival, CellTiter-Glo 48 h, stronger effect = higher value.
[22] abbreviates: Rieske KO mouse fibroblast survival, CellTiter-Glo 72 h.

The structures appear in SMILES notation. “And” between values parts separate entries of the source, which are not always exact repeats. Identical values can stand only once. The source made the active and inactive calls.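 How the source made its calls, unless noted: active means compound that reduces growth-factor-driven endothelial tube area in a mixed cell culture, no cutoff stated; inactive means the rest.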

For orientation: viability means the share of living cells, or the viability signal relative to a control. For the compound `CC(=O)c1ccc2c(c1)N(CCCN1CCC(CCO)CC1)c1ccccc1S2`, the survival in test [1] was 3.92 (inactive). The parasite load remaining in [2] is 69.8% (inactive). The compound also returned a viability in [2] of 79.8%. In addition, the nuclear beta-catenin stimulation in test [3] (at 10 µM) is 3% (inactive); in test [3] (stimulation, at 2 µM), 0.4%. The insulin secretion stimulation in test [4] was 1.7% (inactive). In addition, the viability decrease in test [5] is 78.7% (active). The tube area decrease in test [6] is 3.9% (inactive). In addition, in test [7], the GLP1 secretion stimulation is -6.7% (inactive). Besides, the inhibition of viability in test [8] is 77.2% (active). The figures for the viability decrease (inhibition) in [9] and in test [10] were 85.4% (active) and 60% (active), respectively. The red/green cell ratio (normalised) in test [11] is 1.13 (inactive). For the same compound, the normalised cell number in test [11] (setting [15]) turned out to be 0.92; in [11] (setting [16]), 1.04. Further, the fold change is 0.911 (inactive) in [12] (setting [17]) and 0.592 in test [12] (setting [18]). The cell count is 8130 in test [12] (setting [19]) and 8930 in test [12] (setting [20]). The z-score in [13] (setting [21]) is -0.364 (inactive); in test [13] (setting [22]), -0.0941. Moreover, the remaining NAD in test [14] is 10 nM (inactive).
In the case of `COc1cc(/C=C/C(N)=O)cc(OC)c1OC`, the nuclear beta-catenin stimulation is 1.1% (inactive) in [3] (at 10 µM) and 0.6% in [3] (stimulation, at 2 µM). Also, the insulin secretion stimulation in [4] was 0.8% (inactive). For the same compound, in test [5], the viability decrease is -4.6% (inactive). In [6], the tube area decrease was 11.9% (inactive). Further, the GLP1 secretion stimulation in test [7] is 0.1% (inactive). Moreover, in test [8], the inhibition of viability was -6% (inactive). Also, the viability decrease (inhibition) was 6.6% (inactive) in test [9] and 4.6% (inactive) in test [10]. In addition, in test [11], the red/green cell ratio (normalised) was 0.8 (inactive). Moreover, the figures for the normalised cell number in [11] (setting [15]) and in test [11] (setting [16]) were 1.28 and 1.03, respectively. For the same compound, the figures for the fold change in test [12] (setting [17]) and in test [12] (setting [18]) were 0.933 (inactive) and 0.864, respectively. Also, the figures for the cell count in [12] (setting [19]) and in [12] (setting [20]) were 8570 and 9180, respectively. The remaining NAD in test [14] is 10 nM (inactive).
As to `CC1(O)CCC(C(C)(C)O)CC1` (stereo not given), the nuclear beta-catenin stimulation is -0.3% (inactive) in test [3] (at 10 µM) and 1.1% in [3] (stimulation, at 2 µM). The insulin secretion stimulation in [4] is 1.4% (inactive). In addition, the viability decrease in test [5] is -1.3% (inactive). Besides, the tube area decrease in test [6] was 2.4% (inactive). Moreover, in test [7], the GLP1 secretion stimulation is -5.3% (inactive). Moreover, the inhibition of viability in test [8] was 1.1% (inactive). Further, the viability decrease (inhibition) was 5.7% (inactive) in [9] and -8.9% (inactive) in [10]. Besides, in test [11], the red/green cell ratio (normalised) was 1.09 (inactive). The values for the normalised cell number in test [11] (setting [15]) and in [11] (setting [16]) were 0.89 and 0.97, respectively. Besides, the fold change was 0.976 (inactive) in [12] (setting [17]) and 0.869 in [12] (setting [18]). For the same compound, the cell count stood at 8640 in test [12] (setting [19]) and 8850 in test [12] (setting [20]). Besides, the remaining NAD in test [14] is 10 nM (inactive).
Take `Cc1cccc(C)c1NC(=O)c1ccccc1C(=O)O`: the nuclear beta-catenin stimulation in [3] (at 10 µM) was 0.1% (inactive); in [3] (stimulation, at 2 µM) it was 0.7%. Besides, the insulin secretion stimulation in [4] was -0.4% (inactive). The viability decrease in test [5] was -4.6% (inactive). Besides, the tube area decrease in test [6] was -28.9% (inactive). The GLP1 secretion stimulation in test [7] was 1.9% (inactive). Besides, the inhibition of viability in test [8] was 3.1% (inactive). The viability decrease (inhibition) is 49.6% (inactive) in test [9] and 17.1% (inactive) in test [10]. Also, the red/green cell ratio (normalised) in test [11] was 0.84 (inactive). Moreover, the normalised cell number in test [11] (setting [15]) is 0.94; in [11] (setting [16]), 0.79. For the same compound, the fold change was 0.96 (inactive) in test [12] (setting [17]) and 0.664 in [12] (setting [18]). The cell count in [12] (setting [19]) is 8770; in test [12] (setting [20]) it was 9130. Besides, in [14], the remaining NAD was 10 nM (inactive).
Take `Cc1cc2c(cc1S(N)(=O)=O)S(=O)(=O)CCC2`: the survival in test [1] is 26.1 (inactive). Moreover, the parasite load remaining in test [2] was 38.3% (inactive) and 103% (inactive). Further, the viability in test [2] was 50.2% and 93.9%. The nuclear beta-catenin stimulation in [3] (at 10 µM) was -0.4% (inactive); in test [3] (stimulation, at 2 µM), 1%. Moreover, in test [4], the insulin secretion stimulation was 1.4% (inactive). Besides, the viability decrease in [5] is -10.3% (inactive). In test [6], the tube area decrease was 3.5% (inactive). The GLP1 secretion stimulation in test [7] was -0.7% (inactive). Moreover, the inhibition of viability in test [8] was -0.03% (inactive). Further, the figures for the viability decrease (inhibition) in test [9] and in test [10] were 3.2% (inactive) and -1.8% (inactive), respectively. Also, the red/green cell ratio (normalised) in test [11] was 0.91 (inactive). Moreover, the normalised cell number in test [11] (setting [15]) was determined as 0.86; in test [11] (setting [16]) it was 0.78. Also, the results for the fold change in [12] (setting [17]) and in [12] (setting [18]) were 0.932 (inactive) and 1.01, respectively. Further, the cell count was 8570 in [12] (setting [19]) and 9200 in test [12] (setting [20]). Further, the z-score in test [13] (setting [21]) is -0.881 (inactive); in [13] (setting [22]), 0.124. In addition, the remaining NAD in [14] was 10 nM (inactive).
